Shown is part of a subset that was picked to be rich in hits.
ST2 inh = IL1RL1 inhibition | AlphaLISA ST2-Fc/biotin-IL-33 interaction, 1 h | inhibition, % for hits at 17 µM | actives 2.3% (n = 78,000) | AID 1259354; in the data active means inhibition above about 30%
Target sequence (Q01638 whole entry, looked up): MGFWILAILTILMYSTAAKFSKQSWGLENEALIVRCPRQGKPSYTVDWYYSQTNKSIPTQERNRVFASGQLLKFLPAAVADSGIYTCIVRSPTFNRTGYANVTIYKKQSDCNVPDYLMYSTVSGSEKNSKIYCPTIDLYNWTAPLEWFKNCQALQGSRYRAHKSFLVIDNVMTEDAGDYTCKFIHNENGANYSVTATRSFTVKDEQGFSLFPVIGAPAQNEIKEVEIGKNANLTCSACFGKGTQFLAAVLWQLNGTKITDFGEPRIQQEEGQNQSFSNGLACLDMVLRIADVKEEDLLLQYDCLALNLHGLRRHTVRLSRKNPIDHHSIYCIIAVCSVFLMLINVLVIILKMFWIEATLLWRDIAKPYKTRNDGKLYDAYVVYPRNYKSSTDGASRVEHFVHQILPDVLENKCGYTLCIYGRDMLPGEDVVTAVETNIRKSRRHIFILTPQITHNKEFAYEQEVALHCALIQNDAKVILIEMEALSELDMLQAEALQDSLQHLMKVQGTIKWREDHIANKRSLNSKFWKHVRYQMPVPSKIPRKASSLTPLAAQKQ
* hit, by the source's call; i = inactive.

SMILES	ST2 inh
O=C(Nc1c(F)cccc1F)c1coc(=O)c2ccccc12	i
Cc1ccc(-c2nc(C(Cl)Cl)n(-c3ccccc3)n2)cc1	i
COc1ccccc1Cc1noc(COc2cccc(C)c2C)n1	i
CC1=NN(c2ccc(Br)cc2)C(=O)/C1=C/c1ccc(-c2ccc3c(c2)C(=O)OC3)o1	i
Cc1cc(C)c(C#N)c(SCC(=O)c2ccc(F)cc2)n1	i
CCN(CC)CCNc1c2c(c(C#N)c3nc4ccccc4n13)CCC2	i
COc1ccccc1-c1cc(C(F)(F)F)nc(S(C)(=O)=O)n1	i
Cc1ccc(N=Cc2nc(-c3ccc(Br)cc3)oc2O)cc1Cl	i
Cc1ccc(NC(=O)CN(C)Cc2csc(C(C)C)n2)c(C)c1	i
Cc1ccc(NC(=O)CSc2nc3nc(C)cc(C)c3c(=O)[nH]2)c(C)c1	i
O=S1(=O)CC2N=C(Nc3ccccc3F)SC2C1 (configuration not stated)	i
O=C(Nc1cccc(-c2nc3ccccc3o2)c1)c1ccc([N+](=O)[O-])cc1Cl	i
O=C1NC(=O)/C(=C\c2cccc([N+](=O)[O-])c2)S1	i
O=C(Nc1ccc2snnc2c1)N1CCCC1	i
Cc1nonc1CN(C)C(=O)c1cc(COc2ccccc2F)[nH]n1	i
O=C1/C(=C/c2c[nH]c3ccccc23)CC/C1=C\c1c[nH]c2ccccc12	i
Cc1ccc2c(C(=O)CN3CCOCC3)c(C)[nH]c2c1	32%*
CCc1ccc(N2C(=O)Nc3ccc(Br)cc3C2(O)C(=O)NC(C)C)cc1 (configuration not stated)	i
Cn1c(=O)c2c(nc(CN3CCN(c4ccc(F)cc4)CC3)n2CC(N)=O)n(C)c1=O	i
O=[N+]([O-])c1ccc2nn(-c3ccccc3)nc2c1	i
COCc1nc(N(C)CCc2c(C)n[nH]c2C)c2cnn(C)c2n1	i
Cc1nn(C(=O)c2ccc([N+](=O)[O-])cc2)c(C)c1Sc1ccccc1	42%*
COc1cc(NC(=O)Nc2nc3c(s2)C[C@]2(C)CC[C@@H]4[C@H](OC(=O)[C@H]4C)[C@H]2[C@@H]3C)cc(OC)c1	i
O=C(O)c1cccc(NC(=O)C(c2ccccc2)c2ccccc2)c1	i
CC1(C)Cc2ccccc2-c2nnc(-c3ccccc3)n21	i
SMILES	ST2 inh
c1ccc(N2CCN(C3CCCN(Cc4ccn[nH]4)C3)CC2)cc1 (configuration not stated)	i
CCCn1cnc2cc(NCc3cccs3)ccc21	i
O=C(NC1CCCC1)c1cc(-c2ccc3c(c2)OCO3)on1	i
Cc1ccccc1-n1c(N)c(C#N)c2nc3ccccc3nc21	30%*
CN1C[C@H](NS(=O)(=O)c2cc(Cl)ccc2Cl)C[C@H]1CO	i
O=C(O)C[C@@H]1CCN(C(=O)c2ccc3c(c2)OCO3)C[C@@H]1CC1=NCCc2ccccc21	i
COc1ccc(N2CCN(C(=O)c3cn(C)c(=O)c4cc(OC)c(OC)cc34)CC2)cc1	46%*
Cc1ccc(C(=O)N2CCc3ccccc32)o1	i
CC(=O)c1ccc(OC(=O)c2cc3cc(Br)ccc3oc2=O)cc1	i
CC(C(=O)NC1CCCC1)N(c1ccccc1)S(C)(=O)=O (configuration not stated)	i
CCOC(=O)c1sc(NC(=O)c2cc(=O)c3ccccc3o2)nc1-c1ccccc1	i
COc1ccc(N=Cc2c(O)n(-c3ccccc3OC)c(=O)c3ccccc23)c(OC)c1	31%*
CC(C)c1ccc(Nc2c(-c3ccc(O)cc3)nc3cnccn23)cc1	i
CCOC(=O)C1(Cc2ccccc2F)CCCN(Cc2cnc(SC)nc2)C1 (configuration not stated)	i
COc1cc(-c2ncnn2-c2ccc(F)c([N+](=O)[O-])c2)ccc1OCc1ccccc1	i
OCc1cc(-c2cnc3ccccc3c2)ccc1F	i
N#C/C(=C\Nc1cccc(C(F)(F)F)c1)c1nc(-c2cc3ccccc3oc2=O)cs1	i
Oc1oc(-c2ccc(Cl)cc2)nc1C=Nc1ccccc1Br	31%*
Cc1cc(OCC(=O)NC2CCCCC2C)cc(C)c1Cl (configuration not stated)	i
CCOc1ccc(/C=C2\N=C(c3ccc(Br)cc3)OC2=O)cc1	i
Oc1c(Br)cc(C=Nc2ccc(N3CCOCC3)cc2)c(O)c1Br	52%*
COc1ccccc1Cc1noc(-c2ccc([N+](=O)[O-])cc2)n1	47%*
Cc1cc(C)nc(NS(=O)(=O)c2ccc(NC(=O)c3sc4ccccc4c3Cl)cc2)n1	i
Cc1cccc(NS(=O)(=O)c2c(C)[nH]c(=O)[nH]c2=O)c1C	i
CCOC(=O)Cn1c(=O)n(-c2ccc(C)c(C)c2)c2nc(-c3ccc(CC)cc3)nc(C(N)=O)c21	i
SMILES	ST2 inh
COc1ccc(C2NC(C(=O)O)CS2)cc1CSc1ccccn1 (configuration not stated)	i
Cc1ccccc1OCCOc1ccc([N+](=O)[O-])cc1/C=C1\C(=O)NN(c2ccccc2)C1=O	35%*
Cc1nc(C(=O)N2CCC3(CCCN(CC4CCC4)C3=O)C2)cs1 (configuration not stated)	i
COc1cccc2ccc(C3C(=O)c4ccccc4C3=O)nc12	i
CCOC(=O)c1cc2c(ccc3oc4c(c32)CCCC4)oc1=O	i
CC1=C(C(=O)Nc2ccccn2)C(c2ccncc2)n2ncnc2N1 (configuration not stated)	i
COc1ccc(Cc2nc3cc(C)c(C)cc3n(C)c2=O)cc1Br	i
COc1cccc(CC2CN(C(=O)c3ccc(SC)cc3)CCO2)c1 (configuration not stated)	i
O=C(CN1C(=O)/C(=C\c2cccc(Cl)c2)Sc2ccccc21)NCc1cccnc1	i
Cc1cc(NC(=O)C(NC(=O)C2CCCCC2)C(C)C)ccc1Br (configuration not stated)	i
COCCN(CCOC)C(=O)[C@@H](C)C1CC[C@@]2(C)CC[C@H](NC(=O)c3ccncc3)[C@@H](C)[C@@H]2[C@H]1O (some centres not stated)	i
COc1ccc(-c2cc(C(=O)Nc3sc4c(c3C(N)=O)CCC(C)C4)no2)cc1OC (configuration not stated)	i
COc1ccc(C(=O)ON=C2c3ccccc3-c3ccccc32)cc1	40%*
C=CCC(=O)N1CCOC(Cc2ccccc2)C1 (configuration not stated)	i
O=C(NCCN1CCOCC1)c1ccc2c(Cl)c3c(nc2c1)CCCC3	i
Cc1ccc(N2NC(=O)/C(=C/c3ccc(OCc4ccccc4)cc3)C2=O)cc1Cl	i
CCOc1ccccc1N1CCN(C2CC(=O)N(c3ccccc3)C2=O)CC1 (configuration not stated)	i
NNC(=O)C(=O)Nc1nc(-c2ccc(Cl)cc2)cs1	i
Nc1cc2c3c(cccc3n1)C(=O)c1ccccc1-2	34%*
O=C(C[C@@H]1C[C@@H]2C=C[C@H]1C2)N1CCn2nc(C(=O)N3CCCC3)cc2C1	i
CCN1CCc2c(sc(NC(=O)c3ccc(Cl)cc3)c2C(=O)OC)C1	89%*
O=C(Nc1cccnc1)c1sc2cccc(Cl)c2c1Cl	i
CCOC(=O)C1(CCOc2ccccc2)CCN(S(=O)(=O)c2ccc(C)s2)CC1	i
CCCCNC(=O)C1c2cc(OC)c(OC)cc2C(=O)N(C)C1c1ccccc1F (configuration not stated)	i
Cc1ccc(N2C(=O)C3Sc4[nH]c(=O)sc4C(c4ccccc4)C3C2=O)cc1 (configuration not stated)	34%*

Bioassay records from PubChem BioAssay.
